# Assay results taken from PubChem BioAssay AID493035 (The Scripps Research Institute Molecular Screening Center, 2011).
# Screen size: about 2,000 compounds; about 45 (2%) were called active. Only a selection was taken, and actives are over-represented in it overall. Unmarked numbers belong to inactive results.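 How the source made its calls: active means inhibition above the mean of all tested compounds plus 3 SD (cut at about 49% in these data); inactive means the rest.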
# Target: Perilipin-5 (Homo sapiens) + 1-acylglycerol-3-phosphate O-acyltransferase ABHD5 (Homo sapiens) (UniProt Q00G26+Q8WTS1)
# Sequence (Q00G26 whole entry, looked up): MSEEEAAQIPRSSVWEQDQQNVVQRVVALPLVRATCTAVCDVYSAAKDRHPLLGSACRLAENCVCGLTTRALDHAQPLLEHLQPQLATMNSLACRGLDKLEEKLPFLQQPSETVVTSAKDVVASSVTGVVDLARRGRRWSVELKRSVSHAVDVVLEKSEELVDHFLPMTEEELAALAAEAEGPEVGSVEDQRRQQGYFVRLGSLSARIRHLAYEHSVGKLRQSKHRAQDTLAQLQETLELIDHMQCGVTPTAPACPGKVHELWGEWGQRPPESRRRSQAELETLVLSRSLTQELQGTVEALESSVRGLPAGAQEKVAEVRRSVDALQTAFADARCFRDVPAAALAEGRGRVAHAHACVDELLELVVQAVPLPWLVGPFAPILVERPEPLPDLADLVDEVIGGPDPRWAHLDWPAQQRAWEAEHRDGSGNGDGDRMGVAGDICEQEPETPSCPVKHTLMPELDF
# Sequence (Q8WTS1 whole entry, looked up): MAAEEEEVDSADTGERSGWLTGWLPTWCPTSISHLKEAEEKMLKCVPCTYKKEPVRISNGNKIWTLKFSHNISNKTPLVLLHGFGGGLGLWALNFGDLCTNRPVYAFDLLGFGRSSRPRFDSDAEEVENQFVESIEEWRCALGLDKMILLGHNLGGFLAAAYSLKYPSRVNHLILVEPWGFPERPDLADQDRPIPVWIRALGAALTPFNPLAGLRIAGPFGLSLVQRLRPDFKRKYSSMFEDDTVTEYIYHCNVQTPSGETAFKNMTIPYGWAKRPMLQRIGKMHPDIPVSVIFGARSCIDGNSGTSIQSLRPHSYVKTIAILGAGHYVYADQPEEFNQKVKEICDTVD
# Experiment: ABHD5-PLIN5 interaction inhibitors, pilot screen, cell lysate, split luciferase complementation, luminescence, NIH validation set (AID 493035);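 further: 0% = DMSO only wells while the 100% control is not stated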
# Conditions: split G. princeps luciferase complementation, lysates, 4 h; at 7.9 µM, stronger effect = higher value
row,SMILES,inhibition
1,CNS(=O)(=O)c1ccc(C)cc1,-16.6%
2,O=C(O)/C=C/c1cccc(OCc2ccccc2)c1,-15.3%
3,COc1ccc(/C=C2\CCn3c2nc2cc(C(=O)O)ccc2c3=O)cc1OC,-3.54%
4,COC(=O)c1ccc(C(=O)OC)c(NC(=O)C(C)C)c1,-13.5%
5,OC[C@@H](O)[C@@H](O[C@H]1O[C@H](CO)[C@@H](O)[C@H](O)[C@H]1O)[C@H](O)[C@@H](O)CO,-8.59%
6,O=C(O)CCn1c(=S)n(CCC(=O)O)c2ccccc21,8.91%
7,COCCCN1C(=O)/C(=C\c2cccs2)C(C(=O)OC)=C1C,0.91%
8,CC(=O)N[C@@H](CS)C(=O)O,-2.08%
9,O=C(/C=C/c1ccccc1)c1ccccc1,69.7% (active)
10,COc1ccc(-c2nnc(-c3cc4c(ccc5ccccc54)oc3=O)o2)cc1,5.2%
11,c1ccc(Cn2ncc3c(Nc4ccccc4)ncnc32)cc1,-6.21%
12,O=C1CCCN1CCCn1cnc2c([nH]c3ccc(F)cc32)c1=O,1.78%
13,CC(C)OC(=O)CC1C(=O)NCCN1C(=S)NC(=O)c1cccs1 (stereo unspecified),-6.51%
14,CC(=O)OC(CC(=O)O)C[N+](C)(C)C (stereo unspecified),-14.8%
15,O=C(CN1C(=O)/C(=C/c2cccc(Br)c2)SC1=S)Nc1cccnc1,52% (active)
16,COc1c(C)cc(C(=O)C2CCCN(Cc3ccc(Oc4ncccn4)cc3)C2)cc1C (stereo unspecified),-0.46%
17,NC(N)=N/N=C/c1ccc(OS(=O)(=O)c2ccccc2)cc1,-1.57%
18,C=CCOc1ccc(C(=O)CC)cc1OC,-3.26%
19,O=C(O)Cc1ccc(O)c(F)c1,-5.48%
20,O=C(c1cccnc1)N1N=C(C2CC2)CC1(O)C(F)(F)F (stereo unspecified),2.77%
21,CC(=O)N/C(=C/c1ccc2c(c1)OCO2)C(=O)NCCO,2.23%
22,COc1ccc(CCn2c(C)nc3c(c(=O)c4ccccc4n3C)c2=O)cc1,11%
23,O=C1C=CC(=O)C(C2=C3C(=O)N(CCc4ccccc4)CC(=O)N3CCC2)=C1,74.5% (active)

row,SMILES,inhibition
1,CCOc1ccc(N2C(=O)CNC2=S)cc1,-13.8%
2,O=C(O)c1cc(-c2ccccc2)nc2ccccc12,-2.12%
3,Cn1c(=O)oc2cc(S(=O)(=O)N3CCc4ccccc4C3)ccc21,-0.05%
4,CC(=O)N(CCC(Cc1ccccc1)c1ccco1)Cc1ccco1 (stereo unspecified),39.1%
5,COc1ccc(NC(=O)C2C(=O)N(CCO)C3(C)CC2c2ccccc2O3)cc1 (stereo unspecified),-8.28%
6,CCCCC/C=C\C[C@H](O)/C=C/c1cccc(C[C@H](O)CCCCO)n1,62.8% (active)
7,CC(C)=CC/C=C1\CCC(C(=O)O)C(C(=O)O)C1 (stereo unspecified),1.14%
8,CCOc1ccc(CC2c3cc(OCC)c(OCC)cc3CCN2C(=O)CN2CCN(C)CC2)cc1OCC (stereo unspecified),-0.88%
9,Cc1nonc1CN(C)C(=O)c1ccc(OC2CCN(C(=O)c3cccnc3)CC2)cc1,2.15%
10,CC(=Nc1ccccc1)C1=C(O)CCCC1=O,0.34%
11,CCS(=O)(=O)Nc1cc(OC)c(OC)cc1Cc1nccc2cc(OC)c(OC)cc12,-5.76%
12,Cc1ccc(-c2nnc(-c3ccc4c(c3)OCO4)o2)cc1,-9.18%
13,Cc1cccc(C(=O)c2cccc(C)c2)c1,-8.84%
14,COC(=O)[C@@H](N)CS,78.9% (active)
15,COc1ccc(/C=C2\CC/C(=C\c3ccc(OC)c(OC)c3)C2=O)cc1OC,72.8% (active)
16,CN1/C(=C\C=Nc2ccccc2)C(C)(C)c2ccccc21,14.1%
17,COc1ccc(C2C(=O)c3ccccc3C2=O)cc1,-1.24%
18,CC(C)(C)N1NC2(CCCCC2)NC1=S,6.12%
19,Cc1[nH]c2ccccc2c1/C=C/c1nc2ccccc2c(=O)n1CCO,8.95%
20,COc1ccccc1-c1c(C(F)(F)F)oc2cc(OC(=O)c3ccc([N+](=O)[O-])cc3)ccc2c1=O,29.5%
21,COc1ccc(C(=O)/C=C/c2ccc(OC(=O)c3cc(OC)c(OC)c(OC)c3)cc2)cc1,40.8%
22,COC(=O)c1cc(-c2ccc(C)o2)nc2ccccc12,72.8% (active)
23,O=C(/C=C/c1ccc(Cl)cc1)NCCc1ccccc1,1.1%
